In the library only some 8.1% were active in any assay of this set; here they are far more common.
Epigenetic reg: epigenetic control regulation, reporter derepression; murine LDR cells, GFP reporter derepression, 30 h; Potency, µM (series often up to 53.9 µM), without a hit: at the highest dose GFP activation, usual class: activators; 280,000 tested, 0.2% active; AID 1865; further: % of control where 0% means no effect; nearly all actives have a fitted effect of over 60% in size
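Readout is the number of GFP-expressing murine LDR cells, counted by cytometry following washing. Cells were treated with compound for 30 h at 37 C; the stably integrated CMV-GFP locus is normally silent.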
PINK1 expr mod: changes PINK1 expression; PINK1 immunofluorescence, high-content cytometry, 24 h; 410,000 tested, 0.2% active; Potency, µM (series often up to 76.6 µM), for inactives: at the top dose activation (PINK1 increase), usual class: activators; active means well fitted activation curve with a large enough effect; inconclusive means small, poorly fitted or top-dose-only effect; cell line not stated here; further: % of control where 0% means no effect; nearly all actives have a fitted effect of over 65% in size
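PINK1 protein, normally rapidly degraded, was detected by immunofluorescence after 24 hour compound treatment of a stable cell line. Titration data (5 concentrations) came from laser-scanning cytometry, with CCCP-treated wells as controls.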
VP16 counter: inhibits Gal4-VP16 luciferase reporter, ROR gamma counter-screen; 310,000 tested, 3.5% active; Potency, µM (top dose mostly 53.6 µM), for inactives: top-dose activity, negative = inhibition, hits mostly inhibitors; Drosophila S2 Gal4-VP16 UAS-luciferase, luminescence, 20 h; AID 2546;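 further: Gal4-VP16 expression switched on by copper sulfate through the metallothionein promoter; on the % scale 0 is the no-effect control and ±100 the full control effect; nearly all actives have a fitted effect of over 50% in size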
RORg inh: inhibitors of mouse ROR gamma transcriptional activity; P51450; Drosophila S2 Gal4-RORgamma UAS-luciferase reporter, 20 h; 310,000 tested, 5.4% active; Potency, µM (highest dose often 53.6 µM), for inactives: at the top dose activity change, negative = inhibition, hits mostly inhibitors; further: on the % scale 0 is the no-effect control and ±100 the full control effect; nearly all actives have a fitted effect of over 60% in size
Target sequence (P51450 whole entry, looked up, the tested form may be a part): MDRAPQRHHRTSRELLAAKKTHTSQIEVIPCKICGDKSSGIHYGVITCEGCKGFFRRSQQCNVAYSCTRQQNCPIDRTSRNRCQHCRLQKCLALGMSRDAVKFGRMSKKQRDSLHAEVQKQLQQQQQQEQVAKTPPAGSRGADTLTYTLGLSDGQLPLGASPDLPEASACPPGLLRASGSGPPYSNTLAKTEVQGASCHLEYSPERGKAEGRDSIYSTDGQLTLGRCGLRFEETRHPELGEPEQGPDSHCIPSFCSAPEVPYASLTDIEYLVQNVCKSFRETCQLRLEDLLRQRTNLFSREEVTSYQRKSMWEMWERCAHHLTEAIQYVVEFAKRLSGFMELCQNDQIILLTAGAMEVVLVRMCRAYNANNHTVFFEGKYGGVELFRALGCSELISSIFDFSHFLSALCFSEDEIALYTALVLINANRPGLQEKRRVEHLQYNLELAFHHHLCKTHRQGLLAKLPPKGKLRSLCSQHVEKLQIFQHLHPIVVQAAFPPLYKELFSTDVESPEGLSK
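Schneider cells (Drosophila), stable Gal4 DBD–ROR gamma + UAS-luc; 1 hr cmpd preincubation; Cu2+ induction 700 uM final; 20 hr ambient; luminescence.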
ClpP mod: qHTS Assay for Activators of ClpP. ATP-dependent Clp protease proteolytic subunit (Bacillus subtilis (strain 168)), P80244. purified B. subtilis ClpP, FRET peptide cleavage, 20 min. 340,000 tested, 1.9% active. Potency, µM (top dose mostly 57.5 µM), for inactives: top-dose activity change, negative = active; active means well fitted falling curve with a large enough effect; inconclusive means small, poorly fitted or top-dose-only effect; inactive means no such curve, though single readings can be large or run the other way; further: the source files actives as falling curves though it sought activators and does not explain the sign; nearly all actives have a fitted effect of over 65% in size
Target sequence (P80244 whole entry, looked up): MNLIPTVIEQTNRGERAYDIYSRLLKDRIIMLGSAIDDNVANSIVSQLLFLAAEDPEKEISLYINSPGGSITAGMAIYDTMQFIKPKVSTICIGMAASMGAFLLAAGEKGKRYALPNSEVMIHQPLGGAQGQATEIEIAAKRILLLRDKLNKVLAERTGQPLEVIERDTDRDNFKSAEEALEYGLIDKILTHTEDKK
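Buffer: 100 mM Tris/HCl pH8, 100 mM KCl, 0.05% low protease BSA, 2.5% glycerol, 0.01% Tween-20. ClpP 10 microg/mL final; 20 min RT; delta FRET normalized to ADEP and DMSO controls.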
Sfp inh: Sfp phosphopantetheinyl transferase inhibition; 310,000 tested, 3.5% active; Q9F4F7; Biochemical Sfp PPTase activity, qHTS; AID 1490; Potency, µM, inactives show largest response in the series, negative = inhibition, usual class: inhibitors;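 further: the enzyme is Sfp with the accession as filed and its product quenches rhodamine fluorescence; 0% = enzyme reaction without inhibitor and -100% = no enzyme wells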
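Sfp 15 nM + cpd, 15 min RT; start w/ rhodamine-CoA 5 uM, BHQ-2-YbbR 12.5 uM (final); 50 mM Hepes pH 7.6, 10 mM MgCl2, 0.01% NP-40, 0.01% BSA; read 525/598 nm at 0 and 30 min.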
Starred values were filed as active, the others as inactive; u = inconclusive; x = not tested or not shown; [ ] = remark or other dose. Unless noted, the call rests on the fitted dose curve; in most records, active means well fitted curve in the direction sought with a large enough effect; inconclusive means small, poorly fitted or top-dose-only effect, or another doubt; inactive means no such curve, though single readings can be large; an effect the other way counts as inactive or inconclusive. Potency means the concentration at half of the fitted maximal effect.

SMILES | Epigenetic reg | PINK1 expr mod | VP16 counter | RORg inh | ClpP mod | Sfp inh
CCOc1cc(/C=N/Nc2nc(-c3cccs3)c(NC(C)=O)s2)ccc1O | -1% | 5% | -2% | -5% | x | -28%
C/C=C1\COC(C(=O)NCCOCCO)(C(F)(F)F)C=C1C=C1CCCCC1 (stereo not drawn) | x | x | u | u | x | -4%
CCCCN(C)CCNC(=O)c1cc(=O)[nH]c2ccc(S(=O)(=O)N3CCCCCC3)cc12 | 9% | -1% | x | x | -1% | x
CCCCCCCc1c(C#N)c(N)[nH]c(=S)c1C#N | 1% | -1% | -24% | 8.9µM* | 1% | -3%
CCn1nc2cc(C(=O)NCC34CC5CC(CC(C5)C3)C4)ccc2c1OC | -3% | 1% | u | 7.1µM* | 5% | -12%
CCOC(=O)c1cnn(-c2nc3sc4c(c3c(=O)[nH]2)CCCC4)c1N | 0% | x | 0.79µM* | 0.56µM* | x | 6%
COc1cc(OC)cc(C(=O)/C=C2\Sc3ccccc3N2C)c1 | u | -2% | -7% | 11% | x | 50µM*
COc1cccc(-n2c(=O)c3c(C)c(C)sc3n(Cc3ccccc3C#N)c2=O)c1 | 1% | 1% | x | x | 2% | x
COCCn1c(=S)[nH]c2cc(C(=O)N3CCN(C4CCCCC4)CC3)ccc2c1=O | x | 1% | x | x | 1% | x
Cc1ccccc1CSc1cn(CCNC(=O)c2cccs2)c2ccccc12 | 0% | 22% | x | x | -6% | x
C=CC[C@@H]1C=C[C@H](O/N=C(\C)CCN2CCCc3nc(C)c(C)cc32)[C@H](CO)O1 | 1%[10.1 µM] | x | -11%[10 µM] | 3%[10 µM] | x | 7%
CCNc1ncc2nc(-c3ccc(Cl)cc3)c(=O)n(C[C@H]3CCCO3)c2n1 | x | 1% | -6% | 1% | x | 4%
Oc1ccc(/C=N/NC(=S)NCC2CCCO2)cc1 (stereo not drawn) | 4% | 1% | 2% | u | -13% | 18%
O=C(NC(=S)N1CCCC1)c1ccc(Cl)cc1Cl | x | 2% | 1.4µM* | 0.89µM* | 1% | 15%
CCCN=Cc1c(CCC)[nH]n(-c2nc3ccccc3s2)c1=O | -1% | -2%[38.3 µM] | u | 2.8µM* | -2% | 6%
N#Cc1c(NCCCO)nc(-c2ccco2)c2c1CCCC2 | 0% | 0% | u | u | 28µM* | 40µM*
COc1ccc(NC(=O)c2ccc(NC(=O)c3cccs3)cc2)cc1 | x | 11% | u | 7.1µM* | 27% | -8%
COc1cccc(-n2c(-c3cccc(S(=O)(=O)N(C)C)c3)n[nH]c2=S)c1 | 0% | -1% | 10% | -33% | 1% | 50µM*
O=C(c1ccc2c(=O)n(Cc3ccccc3)c(=S)[nH]c2c1)N1CCCC1 | x | 14% | u | 11µM* | x | 23%
S=C(N/N=C/c1ccccc1Cl)Nc1ccccc1 | 0% | -20%[38.3 µM] | 0% | 0.71µM* | -4% | 30%
Cc1ccc(C(=O)NC(=S)NNC(=O)c2cccc([N+](=O)[O-])c2)cc1 | x | 1% | 7.1µM* | 4.5µM* | 1% | 12%
O=C(NCc1ccccc1)N(Cc1nc2ccccc2c(=O)[nH]1)C1CCCC1 | 2% | -1% | -5% | 18% | 14µM* | -4%
Oc1ccc(Cl)cc1C1=NNC(c2cccs2)C1 (stereo not drawn) | 1% | 5% | u | 5µM* | -21% | -20%
COc1cc(NC(=S)Nc2cccnc2)cc(OC)c1 | 8% | 2% | u | 10µM* | 2% | u
CC1CCN(S(=O)(=O)c2cc(C(=O)N3CCN(c4ncccn4)CC3)ccc2Br)CC1 | -1% | 2% | 7.1µM* | 33% | -12% | 2%
SMILES | Epigenetic reg | PINK1 expr mod | VP16 counter | RORg inh | ClpP mod | Sfp inh
CCOc1ccc(CCNC(=O)c2nc(-c3cccc(F)c3)n3c2CCCCC3)cc1OCC | 0% | 2% | x | x | 0% | x
CN1c2ccccc2-c2nc3ccccc3n2C1c1cccs1 (stereo not drawn) | -2% | 14% | -3% | 4.5µM* | -21% | -8%
CC(C)(C)OC(=O)NCCCC[C@H](NC(=O)c1nc[nH]c1C(=O)NC1CCN(C(=O)OC(C)(C)C)CC1)C(=O)OC(C)(C)C | 2% | 1% | u | 11µM* | -18% | 18%
O=C(NN=C1CCCC1)c1[nH]c2ccc(Br)cc2c1-c1ccccc1 | u | 1% | u | 11µM* | x | -2%
CCOC(=O)c1ccc(N2CCN(c3cccc(Cl)c3)CC2)c(NC(=O)Nc2ccc(OC)cc2OC)c1 | 1% | 3% | x | x | -13% | x
CC(=O)N1CCCC1c1nc2ccccc2n1Cc1ccccc1Cl (stereo not drawn) | -2% | 0% | x | x | 0% | x
C=CCN1C(=O)/C(=C/c2ccc(OCC(=O)O)cc2)S/C1=N/c1nccs1 | 2% | 2% | -1% | 6% | -7% | -9%
COc1ccc(-c2cnc(C)o2)cc1S(=O)(=O)Nc1ccc(C)c(F)c1 | 2% | 5% | x | x | -3% | x
Cc1ccnc(NC(=O)/C=C/c2cccs2)c1 | 1% | 9% | 13µM* | 8.9µM* | 1% | -9%
CC(=O)NC(c1ccco1)c1ccc2cccnc2c1O (stereo not drawn) | u | 0% | 11µM* | 3.5µM* | 1% | 10%
Clc1ccc(SCNc2ccccc2Cl)cc1 | -1% | -1% | 1% | -26% | -2% | 45µM*
O=C(/C=C/Nc1ccccc1F)c1cccs1 | 1% | 2% | u | u | -3% | 9%
COc1ccc(C=NNC(=O)CCCC(=O)NN=Cc2ccc(OC)c(OC)c2)cc1OC | x | 2% | x | x | -7% | x
COc1ccccc1NC(=O)N(Cc1ccc2c(c1)OCO2)Cc1nc2ccccc2c(=O)[nH]1 | 0% | 3% | -24% | u | 0% | 19%
Cc1cc(Cl)ccc1NC(=O)CCS(=O)(=O)c1ccc2c(c1)CC(C)N2C(=O)C1CC1 (stereo not drawn) | -5% | 2% | x | x | 1% | x
O=C1CSC(=S)N1N=Cc1ccc(OCc2ccccc2)cc1 | x | u | x | x | -2% | x
CCCC(=O)NC(c1ccc(C(C)C)cc1)c1ccc2cccnc2c1O (stereo not drawn) | x | 15% | 2.8µM* | 2.2µM* | x | 8%
CCOc1ccc(-c2nnc(-c3cccs3)o2)cc1 | -1% | 6% | u | 11µM* | 1% | 10%
COC(=O)C/C=C\[C@@H](C)[C@@H](/C=N\OCC[C@@H]1C=C[C@H](OC(C)=O)[C@H](COC(C)=O)O1)OC | 1%[10.1 µM] | x | 9%[10 µM] | 14%[10 µM] | x | 1µM*
CC(C)(C)C(=O)NC(NC(=S)Nc1sc2c(c1C#N)CCCC2)C(Cl)(Cl)Cl (stereo not drawn) | 0% | u | u | 10µM* | 0% | -20%

Screening results deposited in PubChem by National Center for Advancing Translational Sciences (NCATS).
